Bioassay records from PubChem.
HCV inh: inhibitors of hepatitis C virus infection. Huh7.5.1 HCVcc-Cre infection, luciferase reporter, 44 h. Potency, µM (doses to about 41.8 µM), for the others: top-dose activity change, negative = inhibition, hits mostly inhibitors. hit rate 3.4% among 340,000. AID 651820; further: potency means the concentration at half of the fitted maximal effect
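Luciferase read-out (15 sec integration) after a 15 min room-temperature substrate step quantifies HCVcc-Cre infection. Cells, 1,000 per well, had compound added 4 h post-plating, then virus at ~0.5 moi, and were cultured 44 h.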
Vaccinia Venus: vaccinia inhibition (Venus reporter); Vaccinia virus Venus reporter expression, fluorescence; Potency, µM (top dose mostly 36.5 µM), inactives show at the top dose activity change, negative = inhibition, most hits filed as inhibitors; hit rate 0.46% among 330,000; calls by dose curve; tested in A549 cells; further: potency means the concentration at half of the fitted maximal effect; nearly all actives have a fitted effect of over 30% in size
HCMV antiviral: inhibitors of human cytomegalovirus | HFF cells, HCMV-luciferase reporter, 72 h; active compounds read low | activity change, negative = inhibition, % at 57.5 µM | hit rate 4.5% among 410,000; in the data active means activity change below about -60%; inconclusive means no clear call, values can overlap the other calls; inactive means above about -39%
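After 16 h attachment at 37C, HFF cells received test compound and HCMV-luciferase (1 PFU/cell); reporter luminescence read 72 h later, data normalized against buffer-only and known inhibitor Salinomycin.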
Vaccinia mCherry: vaccinia inhibition (mCherry reporter); Vaccinia virus mCherry reporter infection, fluorescence; Potency, µM (top dose mostly 36.5 µM), for the others: top-dose activity change, negative = inhibition, hits mostly inhibitors; hit rate 0.63% among 310,000; calls by dose curve; tested in A549 cells; further: potency means the concentration at half of the fitted maximal effect; nearly all actives have a fitted effect of over 35% in size
FMDV antiviral: foot and mouth disease virus antiviral activity; FMDV antiviral cell-based qHTS; Potency, µM (highest dose often 57.9 µM), for inactives: top-dose activity change, negative = inhibition, usual class: inhibitors; hit rate 1.2% among 410,000; calls by dose curve; tested in HEK293T cells; further: read-out not given here; potency means the concentration at half of the fitted maximal effect; nearly all actives have a fitted effect of over 45% in size
Sm TGR block: S. mansoni TGR enzyme inhibition | Q962Y6 | purified TGR, DTNB reduction, TNB absorbance 405 nm | Potency, µM (series often up to 114 µM), inactives show at the top dose activity change, negative = inhibition, actives largely listed as inhibitors | hit rate 3% among 360,000 | AID 485364; further: potency means the concentration at half of the fitted maximal effect; nearly all actives have a fitted effect of over 60% in size
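First, TGR (20 nM dispensed) and NADPH were mixed with compound. Second, a 15 min room-temperature incubation followed. Third, further NADPH and then DTNB were added to start the reaction. Finally, TNB absorbance was monitored kinetically.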
The depositor's hits bear a star; [ ] = dose if it differs, or a comment. This is a sample that favours compounds with a hit; in the whole collection about 9.3% have one here. Unless noted, the call rests on the fitted dose curve; in most records, active means well fitted curve in the direction sought with a large enough effect; inconclusive means small, poorly fitted or top-dose-only effect, or another doubt; inactive means no such curve, though single readings can be large; an effect the other way counts as inactive or inconclusive. On the % scale 0 is the no-effect control and ±100 the full control effect.

Results for Cc1ccccc1-c1nn2c(=O)cc(CN3CCN(S(=O)(=O)c4ccc(Cl)cc4)CC3)nc2s1 ?
Vaccinia Venus: -9.4%; HCMV antiviral: 26.2; Vaccinia mCherry: -15.2%; FMDV antiviral: 0.0%; Sm TGR block: 1.0%

How did COc1nccnc1NS(=O)(=O)c1ccc(NC(=S)NC(=O)/C=C/c2ccc(F)cc2)cc1 do in these assays?
HCV inh: 14.9%; HCMV antiviral: -16.2; FMDV antiviral: -15.1%; Sm TGR block: 0.0%

How did COc1cc2c(NC3CCN(C(C)C)CC3)nc(N3CCCN(C)CC3)nc2cc1OCCCN(C)C do in these assays?
Vaccinia Venus: 0.251µM*; Vaccinia mCherry: inconclusive

How did Clc1cccc(-c2cc3nc(NCCOc4ccccc4)ccn3n2)c1 do in these assays?
Vaccinia Venus: -22.3%; HCMV antiviral: -19.6; Vaccinia mCherry: -24.8%; FMDV antiviral: 26.2%

What do the screens show for `O=C(c1cc(-c2ccc(Br)cc2)n[nH]1)N1CCN(S(=O)(=O)c2ccc(Br)s2)CC1`?
Vaccinia Venus: -21.3%; HCMV antiviral: active; Vaccinia mCherry: -26.3%; FMDV antiviral: inconclusive; Sm TGR block: -1.8%

What do the screens show for `COc1cccc(NC(=O)CN2C(=O)CC(c3ccco3)Sc3ccccc32)c1` (stereo unspecified)?
Vaccinia Venus: -4.3%; HCMV antiviral: -105.4*; Vaccinia mCherry: -8.1%; FMDV antiviral: -21.9%; Sm TGR block: -0.1%

What do the screens show for `O=C(C1=C(O)C(=O)N(CCN2CCOCC2)C1c1ccc(Br)cc1)c1cc2ccccc2o1` (stereo unspecified)?
HCV inh: 3.1%; HCMV antiviral: 20.3; FMDV antiviral: -16.6%; Sm TGR block: 31.6µM*

Results for COc1ccc(-n2c(SCC(=O)NCc3ccccc3)nc3ccsc3c2=O)cc1 ?
Vaccinia Venus: -4.3%; HCMV antiviral: inconclusive; Vaccinia mCherry: 7.0%; FMDV antiviral: -23.4%; Sm TGR block: -8.0%

How did COc1ccccc1C(=O)NCCC(=O)N1CCN(c2ccccc2Cl)CC1 do in these assays?
HCV inh: 22.4%; Vaccinia Venus: inconclusive; HCMV antiviral: 2.7; Vaccinia mCherry: -14.2%; FMDV antiviral: inconclusive; Sm TGR block: -9.7%

What do the screens show for `CN(C)CCNc1oc(COc2ccc(Cl)cc2)nc1C#N`?
HCV inh: inconclusive; Vaccinia Venus: 3.3%; HCMV antiviral: -21.5; Vaccinia mCherry: -5.8%; FMDV antiviral: 0.7%; Sm TGR block: 28.2µM*

What do the screens show for `CC(=O)Oc1oc(-c2ccccc2)nc1/C=N/c1ccccn1`?
HCV inh: 21.6%; Vaccinia Venus: 0.0%; HCMV antiviral: 5.4; Vaccinia mCherry: inactive; Sm TGR block: 28.2µM*

What do the screens show for `COc1ccc(C(=O)Nc2nc3ccccc3[nH]2)cc1S(=O)(=O)N1CCOCC1`?
HCV inh: -8.3%; HCMV antiviral: 47.1; FMDV antiviral: -6.6%; Sm TGR block: -10.3%

Results for CC(=O)Nc1cccc(NC(=O)c2ccc(COc3ccccc3)cc2)c1 ?
HCV inh: inconclusive; Vaccinia Venus: -13.3%; HCMV antiviral: 56.7; Vaccinia mCherry: 2.7%; FMDV antiviral: 40.2%; Sm TGR block: -1.5%

Results for COc1ccc(NC(=S)Nc2ccc3snnc3c2)cc1 ?
HCV inh: inconclusive; Vaccinia Venus: -13.1%; HCMV antiviral: -8.5; Vaccinia mCherry: -7.6%; FMDV antiviral: 52.5%; Sm TGR block: 15.8µM*

What do the screens show for `CC(=O)Nc1nc(C)c(-c2csc(Nc3ccc(O)cc3)n2)s1`?
HCV inh: 10µM*; FMDV antiviral: -7.8%; Sm TGR block: -24.4%

Results for COc1ccc(C2=NN(C(=O)CCC(=O)O)C(c3ccc(OC)c(OC)c3)C2)cc1 (stereo unspecified) ?
HCV inh: 12.7%; Vaccinia Venus: -8.0%; HCMV antiviral: -102.5*; Vaccinia mCherry: -4.7%; FMDV antiviral: -11.9%; Sm TGR block: 22.4µM*

How did Cc1nc(N)sc1C(=O)Nc1ccccc1 do in these assays?
HCV inh: 10.6%; Vaccinia Venus: -2.8%; HCMV antiviral: 103.5; FMDV antiviral: 21.8%; Sm TGR block: 0.3%

How did COc1cccc(CNC(=O)CSc2nc(=O)[nH]c3c2CCCC3)c1 do in these assays?
Vaccinia Venus: -2.4%[7.34 µM]; HCMV antiviral: -17.8; Vaccinia mCherry: -2.0%[7.34 µM]; FMDV antiviral: -6.3%; Sm TGR block: 5.9%

Results for O=C(Nc1cccc(Cl)c1)c1nc[nH]c1C(=O)N1CCc2ccccc2C1 ?
HCV inh: 14.2%; Vaccinia Venus: -13.5%; HCMV antiviral: -14.8; Vaccinia mCherry: inactive; FMDV antiviral: 8.3%; Sm TGR block: 0.0%

What do the screens show for `CCN(CC)c1ccc(Nc2nc(N3CCOCC3)c3ccccc3n2)cc1`?
HCV inh: 4.47µM*; HCMV antiviral: -96.2*; FMDV antiviral: inconclusive; Sm TGR block: -5.9%

How did Cc1ccc(-c2csc3nc4ccc(C(=O)NCCO)cc4c(=O)n23)cc1 do in these assays?
HCV inh: -23.0%[8.37 µM]; Vaccinia Venus: -10.0%; HCMV antiviral: -89.8*; Vaccinia mCherry: -0.6%; FMDV antiviral: -18.9%; Sm TGR block: 5.4%

What do the screens show for `O=c1c(Cc2ccc(F)cc2)c(O)ccn1CC1CCCO1` (stereo unspecified)?
HCV inh: 17.1%; HCMV antiviral: -13.1; FMDV antiviral: -6.4%; Sm TGR block: 1.2%

Results for COc1ccc(-c2cc(C3CC3)nc(SCC(=O)c3cccs3)c2C#N)cc1 ?
HCV inh: inconclusive; Vaccinia Venus: -9.8%; HCMV antiviral: -24.3; Vaccinia mCherry: inactive; FMDV antiviral: -11.9%; Sm TGR block: -0.2%

What do the screens show for `O=C1NCCN(Cc2ccc(-c3ccccc3)cc2)C1CC(=O)N1CCN(CCO)CC1` (stereo unspecified)?
HCV inh: 11.2%; Vaccinia Venus: -6.0%; HCMV antiviral: 18.7; Vaccinia mCherry: -1.8%; FMDV antiviral: -14.3%; Sm TGR block: 3.2%

Results for O/N=C/c1nc2cc(Cl)ccc2o1 ?
HCV inh: -1.1%; Vaccinia Venus: -0.1%; HCMV antiviral: -26.6; Vaccinia mCherry: -10.5%; FMDV antiviral: 23.2%; Sm TGR block: 0.0%

Results for CCC(=O)Nc1ccc(C(=O)Cn2ncc(Cl)c(Cl)c2=O)cc1 ?
HCV inh: inconclusive; HCMV antiviral: -102.6*; FMDV antiviral: -16.4%; Sm TGR block: 2.82µM*

What do the screens show for `CCCOC(=O)c1cc(-c2ccc(/C=C3/C(=O)N(C)C(=O)C(C#N)=C3C)o2)ccc1Cl`?
HCV inh: 10.1%; FMDV antiviral: 12.1%

Results for S=C(NCC1CCCO1)Nc1cccc(Cl)c1 (stereo unspecified) ?
HCV inh: -5.8%; Vaccinia Venus: -14.3%; HCMV antiviral: inconclusive; Vaccinia mCherry: -24.3%; FMDV antiviral: 51.7%
